# Activity calls are given as the source filed them.
# Tests used:
# [1] = system: Plasmodium falciparum Sir2 (PF13_0152, Sir2A); experiment: Plasmodium falciparum Sir2A binding compounds – biochemical, small-molecule microarray, 635 nm fluorescence, primary screen (AID 1098); settings: fluorescence 635 nm, higher = more signal;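 note: score merges spot fluorescence intensity with its signal-to-noise ratio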
# [2] = probe aDKK1 binding to arrayed compounds – biochemical, biotinylated probe, 635/667 nm fluorescence, primary screen (AID 1099); settings: small-molecule microarray, higher = more signal;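 note: score merges 667nm spot fluorescence with signal to noise across triplicate slides; reference of the scale not given here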
# [3] = probe aCHRDL2 binding to arrayed compounds – biochemical, biotinylated probe, 635/667 nm fluorescence, primary screen (AID 1100); settings: small-molecule microarray, higher = more signal
# [4] = change in splice reporter luminescence, either direction, cell-based, HEK293, spliceosome inhibition project, primary screen (AID 1101); settings: HEK293 splicing luciferase reporter, 24 h, higher = more signal, called active from +8 up or from −8 down;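 note: HEK293 cells carrying a splicing-competent luciferase reporter gene; test concentration not given here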
# [5] = target: Fibroblast growth factor 10 (Homo sapiens) (UniProt O15520); experiment: compounds binding fibroblast growth factor 10 – biochemical, small-molecule microarray, 635 nm fluorescence, primary screen (AID 1102); settings: FGF10 binding, fluorescence 635 nm, higher = more signal
# [6] = system: glycogen synthase kinase-3 (GSK3A per assay name; protocol says GSK3B); experiment: compounds binding glycogen synthase kinase-3 – biochemical, small-molecule microarray, 635 nm fluorescence, GSK3A, primary screen (AID 1103); settings: fluorescence 635 nm, higher = more signal; note: the record names both GSK3A and GSK3B
# [7] = target: Epidermal growth factor receptor (Homo sapiens) (UniProt P00533); experiment: compounds binding epidermal growth factor receptor – biochemical, small-molecule microarray, 635 nm fluorescence, primary screen (AID 1104); settings: EGFR binding, higher = more signal;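 note: score merges 667 nm emission intensity with spot signal to noise over triplicate slides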
# [8] = target: Follistatin-related protein 3 (Homo sapiens) (UniProt O95633); experiment: compounds binding follistatin-related protein 3 – biochemical, small-molecule microarray, 635 nm fluorescence, primary screen (AID 1105); settings: FSTL3 binding, higher = more signal;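 note: score merges emission near 667 nm and signal to noise per printed spot across three slides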
# [9] = target: Dickkopf-related protein 1 (Homo sapiens) (UniProt O94907); experiment: small molecules binding DKK1 protein – biochemical, small-molecule microarray, 635 nm fluorescence scan, primary screen (AID 1106); settings: higher = more signal;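 note: score merges emission near 667 nm with signal to noise over three replicate slides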
# [10] = system: Inhibin beta A chain (activin A); experiment: small molecules binding activin A – biochemical, small-molecule microarray, 635 nm fluorescence scan, primary screen (AID 1107); settings: INHBA, higher = more signal;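 note: mouse activin A protein probed at 4.33 µg/mL on printed slides; score merges bound-protein fluorescence near 667 nm with spot signal-to-noise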
# Chain of Fibroblast growth factor 10 (Homo sapiens) (O15520 whole entry, looked up): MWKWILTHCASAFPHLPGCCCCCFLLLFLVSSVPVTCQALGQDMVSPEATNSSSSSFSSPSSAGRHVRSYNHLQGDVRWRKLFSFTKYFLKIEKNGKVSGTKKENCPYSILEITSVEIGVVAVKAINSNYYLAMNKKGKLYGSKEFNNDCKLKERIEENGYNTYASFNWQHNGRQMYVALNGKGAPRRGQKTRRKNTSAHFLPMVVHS
# Chain of Dickkopf-related protein 1 (Homo sapiens) (O94907 whole entry, looked up): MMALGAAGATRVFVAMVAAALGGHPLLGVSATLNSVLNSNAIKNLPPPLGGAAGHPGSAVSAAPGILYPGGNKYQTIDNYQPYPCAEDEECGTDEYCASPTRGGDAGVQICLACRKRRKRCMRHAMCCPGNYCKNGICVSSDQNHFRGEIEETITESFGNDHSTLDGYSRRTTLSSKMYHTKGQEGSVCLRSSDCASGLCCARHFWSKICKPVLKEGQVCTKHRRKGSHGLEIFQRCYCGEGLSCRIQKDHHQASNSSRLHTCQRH
# Chain of Follistatin-related protein 3 (Homo sapiens) (O95633 whole entry, looked up): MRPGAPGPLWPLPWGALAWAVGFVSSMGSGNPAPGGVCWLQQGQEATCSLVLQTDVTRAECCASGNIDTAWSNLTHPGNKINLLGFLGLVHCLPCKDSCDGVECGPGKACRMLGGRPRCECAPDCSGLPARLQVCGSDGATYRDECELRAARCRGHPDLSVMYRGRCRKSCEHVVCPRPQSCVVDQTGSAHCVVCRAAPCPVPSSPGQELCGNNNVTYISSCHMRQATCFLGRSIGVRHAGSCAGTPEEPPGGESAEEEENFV
# Chain of Epidermal growth factor receptor (Homo sapiens) (P00533 whole entry, looked up): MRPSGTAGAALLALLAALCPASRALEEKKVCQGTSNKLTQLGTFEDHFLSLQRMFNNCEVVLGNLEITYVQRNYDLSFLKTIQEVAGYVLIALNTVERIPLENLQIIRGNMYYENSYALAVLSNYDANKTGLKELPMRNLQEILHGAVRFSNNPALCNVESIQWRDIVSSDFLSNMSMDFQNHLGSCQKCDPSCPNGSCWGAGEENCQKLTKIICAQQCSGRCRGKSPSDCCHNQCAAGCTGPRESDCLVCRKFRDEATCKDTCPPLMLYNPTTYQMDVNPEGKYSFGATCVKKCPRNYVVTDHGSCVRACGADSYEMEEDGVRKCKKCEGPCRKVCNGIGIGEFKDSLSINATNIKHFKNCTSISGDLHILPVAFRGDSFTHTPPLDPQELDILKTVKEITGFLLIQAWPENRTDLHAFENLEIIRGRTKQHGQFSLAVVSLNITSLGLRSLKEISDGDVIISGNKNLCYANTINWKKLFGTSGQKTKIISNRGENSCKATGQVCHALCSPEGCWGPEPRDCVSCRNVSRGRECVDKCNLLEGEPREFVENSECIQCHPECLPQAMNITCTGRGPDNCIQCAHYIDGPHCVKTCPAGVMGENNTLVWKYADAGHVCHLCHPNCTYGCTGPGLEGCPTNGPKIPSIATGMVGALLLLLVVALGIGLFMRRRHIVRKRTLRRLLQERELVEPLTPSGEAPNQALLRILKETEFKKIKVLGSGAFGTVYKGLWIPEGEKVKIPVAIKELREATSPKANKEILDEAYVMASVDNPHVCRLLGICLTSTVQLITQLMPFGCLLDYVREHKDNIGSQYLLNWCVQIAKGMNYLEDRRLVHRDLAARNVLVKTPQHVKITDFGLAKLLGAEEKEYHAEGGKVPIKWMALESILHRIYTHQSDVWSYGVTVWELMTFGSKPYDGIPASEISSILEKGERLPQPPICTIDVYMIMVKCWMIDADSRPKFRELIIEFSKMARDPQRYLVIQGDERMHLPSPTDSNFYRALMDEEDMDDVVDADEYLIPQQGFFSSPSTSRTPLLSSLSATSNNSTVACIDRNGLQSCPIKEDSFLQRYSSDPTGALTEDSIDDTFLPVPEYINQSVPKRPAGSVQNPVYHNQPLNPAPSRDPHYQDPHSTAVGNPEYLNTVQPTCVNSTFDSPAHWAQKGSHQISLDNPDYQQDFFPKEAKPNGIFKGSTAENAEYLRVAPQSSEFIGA
SMILES,composite z-score [1],composite z-score [2],composite z-score [3],z-score [4],composite z-score [5],composite z-score [6],composite z-score [7],composite z-score [8],composite z-score [9],composite z-score [10]
[N-]=[N+]=Nc1ccccc1C[C@]1(C(N)=O)COC(c2ccc(OCCCO)cc2)=N1,0.219,1.07,1.04,-0.32 (inactive),-0.128,-0.51,-0.969,-1.16,-1.18,1.13
CCOC(=O)C[C@H]1[C@H](OC(=O)c2cc3ccccc3oc2=O)[C@@H](NC(=O)c2ccc(-c3ccccc3)cc2)c2cc(OCCCO)ccc2N1C(=O)Cc1ccc(OC)cc1,0.782,0.0384,-0.037,0.595 (inactive),1.04,0.889,0.419,0.686,0.682,0.321
COc1ccc(CCNC(=O)[C@@]2(c3ccc([N+](=O)[O-])cc3)CC(=O)N(C3CCCCC3)[C@@H]2c2ccc(CO)cc2I)cc1,0.401,-0.0644,-0.0582,0.845 (inactive),0.823,0.56,0.19,0.241,0.608,0.44
O=C/C=C/c1ccc(-c2ccccc2)cc1,-0.821,-0.241,0.149,-1.04 (inactive),0.141,-0.1,0.005,0.0445,-0.14,1.1
C[C@]12C(=O)N(CCO)[C@@H]3C(=O)N(c4ccc(Cl)cc4)CC=CC31O[C@@H]1/C=C\CCCOC(=O)C12 (stereo not given in full),-0.617,-0.128,0.776,0.178 (inactive),-1.04,-1.31,-1.51,-1.03,-1.53,0.847
O=C1O[C@H](c2ccccc2)[C@H](c2ccccc2)N2[C@H]1[C@@H](C(=O)O)[C@]1(C(=O)Nc3ccc(C#CC4(O)CCCCCC4)cc31)[C@H]2c1ccccc1OCCO,1.5,0.0035,-0.351,-0.767 (inactive),1.02,1.29,0.24,0.69,0.195,0.745
CS(=O)(=O)CCOC(=O)C1=CC(CCCO)=CC(C2CC2)N(Cc2sc3ccccc3c2Cl)C=C1C(=O)OCCS(C)(=O)=O (stereo not given),1.38,0.33,0.669,0.385 (inactive),0.705,0.838,-0.0062,0.856,0.018,1.36
CC(C)C[C@@H]1NC(=O)[C@@H]2C[C@H](C(=O)NCCCCCCNC(=O)CS)[C@H](c3ccc(O)cc3)N2C1=O,1.57,-0.0965,0.254,-1.1 (inactive),1.45,1.26,0.672,1.47,1.27,-0.0334
C=CC[C@H](O)c1ccc(O)c2ccccc12,0.623,-0.196,-0.0155,-1.26 (inactive),1.1,1.01,1.04,1.42,1.34,1.21
CO[C@H]1O[C@H](CO)[C@@H](OC(=O)Nc2ccccc2)[C@@H]2OC(=O)[C@@H](Cc3ccccc3)C/C=C/C[C@H](Cc3ccccc3)C(=O)O[C@@H]12,1.46,-0.172,-0.0203,0.0457 (inactive),0.73,0.107,-0.191,0.094,0.206,0.983
CCOC(=O)C1=CCC(c2cccn2C(=O)OC(C)(C)C)N(S(=O)(=O)c2ccc(C)cc2)C1 (stereo not given),1.45,0.484,0.574,-0.799 (inactive),0.404,1.3,0.698,0.922,0.0815,1.46
CC(C)C(=C=CC[C@H](O)c1cccc(OCCO)c1)C[C@H](O)c1ccccn1,0.406,-0.326,-0.253,-0.779 (inactive),0.722,0.476,-0.387,0.339,-0.15,0.409
CO[C@H]1O[C@H](CO)[C@@H](OC(=O)Nc2cccc(F)c2)[C@H](OC(=O)Nc2ccc3c(c2)OCO3)[C@@H]1OC(=O)Nc1ccc2c(c1)OCO2,1.13,0.359,0.558,-1.13 (inactive),1,1.2,0.0595,1.37,0.229,0.663
COCCOC(=O)N1C(=O)[C@@]2(c3cc(C#CCNC(N)=O)ccc31)[C@H](C(=O)N1CCN(c3ncccn3)CC1)[C@H]1C(=O)O[C@H](c3ccccc3)[C@H](c3ccccc3)N1[C@@H]2c1ccc(O)cc1,0.505,-0.326,-0.47,-0.428 (inactive),-0.735,-0.438,-1.14,-0.997,-1.92,-0.853
CN1C(=O)C2C=CC(C(O)c3ccc([N+](=O)[O-])cc3)N(Nc3ccccc3)C2C1=O (stereo not given),1.25,0.279,0.998,0.293 (inactive),0.898,0.895,0.0754,1.01,-0.157,0.905
COC(=O)[C@@]1(Cc2ccc(F)cc2)[C@H]2c3cc(C(=O)N4CCCC4)n(C[C@H](O)CO)c3C[C@H]2CN1C(=O)c1ccccc1,0.543,1.48,0.609,0.749 (inactive),0.0396,0.094,-0.0057,0.111,0.145,0.549
Cc1ccc(N2C(=O)c3ccccc3[C@@H](C(=O)NCCN3CCOCC3)[C@@H]2c2ccc(CO)cc2)nc1,1.25,0.0086,0.685,0.17 (inactive),-0.329,-1.09,-0.914,-0.799,-0.459,-0.382
COc1cc2c(cc1O)C(C)N(Cc1sc3ccccc3c1Cl)CC2 (stereo not given),-0.0748,0.247,0.868,-0.283 (inactive),-1.16,-0.306,-1.27,-0.348,-1.56,-0.0182
COc1ccc([Si](C)(C)[C@@H]2[C@@H](CC(=O)N3CCC[C@H]3CO)O[C@]3(C(=O)N(Cc4cccc(N5C(=O)c6cccc7cccc5c67)c4)c4ccccc43)[C@H]2C)cc1,1.22,-0.164,0.0325,-0.134 (inactive),0.415,0.0816,0.192,0.402,0.655,0.608
COC(=O)C(CC#Cc1ccc2c(c1)[C@]1(C(=O)N2)[C@H](C(=O)N2CCCCCCC2)[C@H]2C(=O)O[C@H](c3ccccc3)[C@H](c3ccccc3)N2[C@@H]1c1ccc(OCCO)cc1)C(=O)OC,2.26,2.85,1.58,0.741 (inactive),1.63,1.5,1.94,1.71,2.55,1.73
COC(=O)[C@@]1(Cc2ccc(F)cc2)[C@H]2c3cc(C(=O)N4CCCC4)n(Cc4ccc(OC(F)(F)F)cc4)c3C[C@H]2CN1C(=O)c1ccccc1,0.776,0.142,0.548,1.08 (inactive),-0.135,-0.141,-0.564,-1.03,-0.559,0.602
C=CC[C@]1(C(=O)NCC(O)CO)N=C(c2ccc(OCCCO)cc2)O[C@H]1c1ccccc1CN=[N+]=[N-] (stereo not given in full),-0.285,0.783,1.18,0.704 (inactive),0.722,0.7,-2.08,-1.17,-0.471,0.274
COCCCNC(=O)[C@@]1(Cc2ccccc2I)c2ccccc2C(=O)N(C2CCCCC2)[C@H]1c1ccc(CO)cc1,1.25,0.015,0.445,-0.235 (inactive),0.973,0.681,-0.0802,0.0553,0.249,0.123
COCCOC(=O)N1C(=O)[C@@]2(c3cc(C#CC4(O)CCCCCC4)ccc31)[C@H](C(N)=O)[C@H]1C(=O)O[C@H](c3ccccc3)[C@H](c3ccccc3)N1[C@@H]2c1ccc(OCCO)cc1,0.804,0.527,0.668,-0.0691 (inactive),0.99,1.28,0.484,0.974,0.338,0.725
CC[C@@H](O[Si](C#C[Si](C(C)C)(C(C)C)C(C)C)(C(C)C)C(C)C)c1cn([C@H](C)c2ccccc2)nn1,0.43,0.0317,-0.328,0.242 (inactive),0.403,0.136,0.533,0.658,0.432,-0.142
CC(C)[Si](C#Cc1ccccc1)(O[C@H](c1ccccc1)c1cn(Cc2ccccc2)nn1)C(C)C,1.56,0.191,-0.386,-1.97 (inactive),0.785,1.06,0.726,1.49,1.86,-0.165
COc1ccc(CCNC(=O)[C@@H]2c3ccccc3C(=O)N(Cc3cc(F)cc(C(F)(F)F)c3)[C@H]2c2ccc(CO)cc2)cc1,0.181,1.89,0.877,-0.267 (inactive),0.12,0.765,0.321,1.1,0.157,1.08

# From PubChem BioAssay
